# Experimental data reported in PubChem BioAssay.
# The source made the active and inactive calls.
# How the values were obtained:
# [1] = E. coli DRC41 culture turbidity changes, primary screen, E. coli filamentation inducer project, strain DRC41, OD650, 48 h (AID 1152);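 also: E. coli MC1000 strain DRC41 lacking acrAB efflux pump and sulA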; settings: E. coli DRC41 (acrAB sulA), higher = more signal, called active from +8 up or from −8 down
# [2] = small-molecule binders of probe aLefty1, primary screen, biochemical, small-molecule microarray, 635/667 nm fluorescence (AID 1153); settings: higher = more signal;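 also: score merges spot fluorescence with signal-to-noise ratio from the scanned slide images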
# [3] = PSAC antagonists in infected red cells, primary screen, cell-based, P. falciparum Indochina, OD700, 1 h (AID 1154); settings: P. falciparum Indochina infected RBC osmotic lysis, higher = more signal, called active from +8 up or from −8 down
# [4] = PSAC antagonists in infected red cells, primary screen, cell-based, P. falciparum Indochina, OD700, 2 h (AID 1155);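 also: lysis reports solute entry through the parasite surface anion channel PSAC; channel blockers reduce lysis of infected cells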; settings: P. falciparum Indochina infected erythrocytes, osmotic lysis OD700; higher = more signal, called active from +8 up or from −8 down
# [5] = osmotic lysis modulators in infected erythrocytes, primary screen, PSAC antagonist project, cell-based, P. falciparum Indochina, OD700, 3 h (AID 1156); settings: higher = more signal, called active from +8 up or from −8 down
# [6] = PSAC antagonists in infected red cells, primary screen, cell-based, P. falciparum Indochina, OD700, 18 h (AID 1157); settings: P. falciparum Indochina infected erythrocytes, osmotic lysis OD700, 18 h; higher = more signal, called active from +8 up or from −8 down
# [7] = modulators of S6 phosphorylation in cells, primary screen, cell-based, A549, cytoblot, luminescence, serum-stimulated (AID 1158); settings: A549 phospho-S6 cytoblot, 5 h, higher = more signal;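 also: serum-stimulated A549 lung adenocarcinoma cells; signal is phosphorylated S6 detected by cytoblot immunostaining with HRP secondary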
# [8] = molecular target: NADPH oxidase 2 (Homo sapiens) (UniProt P04839); experiment: NOX2-dependent H2O2 signal modulators, primary screen, NOX inhibitor project, cell-based, HEK293-NOX2, PMA-stimulated, Amplex Red fluorescence (AID 1159); settings: 45 min, higher = more signal, called active from +8 up or from −8 down; also: test concentration not given here
# [9] = molecular target: NADPH oxidase 4 (Homo sapiens) (UniProt Q9NPH5); experiment: NOX4-dependent H2O2 signal modulators, primary screen, NOX inhibitor project, cell-based, HEK293-NOX4, tetracycline-induced, Amplex Red fluorescence (AID 1160); settings: 45 min, higher = more signal, called active from +8 up or from −8 down
# [10] = molecular target: NADPH oxidase 5 (Homo sapiens) (UniProt Q96PH1); experiment: NOX5-dependent H2O2 signal modulators, primary screen, NOX inhibitor project, cell-based, HEK293-NOX5, Amplex Red fluorescence (AID 1161); settings: HEK293-NOX5, ionomycin, 45 min, higher = more signal
# [11] = A549 cell viability effects, profiling panel, calcein-AM fluorescence, 48 h, basal (AID 1162); settings: higher = more signal; also: test concentration not given here
# [12] = adipocyte viability effects, profiling panel, cell-based, 3T3-L1 adipocytes, calcein-AM fluorescence, 48 h, basal (AID 1163); settings: 3T3-L1 adipocytes viability, higher = more signal; also: test concentration not given here
# [13] = HepG2 cell viability effects, profiling panel, calcein-AM fluorescence, 48 h, basal (AID 1164); settings: higher = more signal; also: test concentration not given here
# [14] = MM1S cell viability effects, profiling panel, calcein-AM fluorescence, 48 h, basal (AID 1165); settings: higher = more signal;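 also: viability of MM1S multiple myeloma cells under basal unstimulated conditions; test concentration not given here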
# [15] = basal RPMI8226 viability, no added stimulus, profiling panel, cell-based, calcein-AM fluorescence, 48 h, PK04 Diversity Set (AID 1166); settings: RPMI8226 myeloma viability, higher = more signal;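 also: cells grown under basal conditions without added stimulus; test concentration not given here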
# [16] = basal HepG2 mitochondrial membrane potential changes, profiling panel, cell-based, JC-1 fluorescence, 24 h, 100 nL compound (AID 1167); settings: higher = more signal; also: test concentration not given here
# [17] = basal 3T3-L1 adipocyte mitochondrial potential changes, profiling panel, cell-based, JC-1 fluorescence, 3T3-L1 adipocytes, 24 h, 100 nL compound (AID 1168); settings: JC-1 mitochondrial fluorescence, higher = more signal, called active from +8 up or from −8 down; also: test concentration not given here
# [18] = basal RPMI8226 mitochondrial membrane potential changes, profiling panel, cell-based, JC-1 fluorescence, 24 h, 100 nL compound (AID 1169); settings: RPMI8226 myeloma, JC-1 mitochondrial potential fluorescence, higher = more signal; also: test concentration not given here
# [19] = basal MM1S mitochondrial membrane potential changes, profiling panel, cell-based, JC-1 fluorescence, 24 h, 100 nL compound (AID 1170); settings: higher = more signal; also: test concentration not given here
# [20] = A549 lung cancer cell viability effects, profiling panel, resazurin fluorescence, 24 h, PK04 Diversity Set (AID 1171); settings: higher = more signal, called active from +8 up or from −8 down; also: test concentration not given here
# Chain of NADPH oxidase 4 (Homo sapiens) (Q9NPH5 whole entry, looked up): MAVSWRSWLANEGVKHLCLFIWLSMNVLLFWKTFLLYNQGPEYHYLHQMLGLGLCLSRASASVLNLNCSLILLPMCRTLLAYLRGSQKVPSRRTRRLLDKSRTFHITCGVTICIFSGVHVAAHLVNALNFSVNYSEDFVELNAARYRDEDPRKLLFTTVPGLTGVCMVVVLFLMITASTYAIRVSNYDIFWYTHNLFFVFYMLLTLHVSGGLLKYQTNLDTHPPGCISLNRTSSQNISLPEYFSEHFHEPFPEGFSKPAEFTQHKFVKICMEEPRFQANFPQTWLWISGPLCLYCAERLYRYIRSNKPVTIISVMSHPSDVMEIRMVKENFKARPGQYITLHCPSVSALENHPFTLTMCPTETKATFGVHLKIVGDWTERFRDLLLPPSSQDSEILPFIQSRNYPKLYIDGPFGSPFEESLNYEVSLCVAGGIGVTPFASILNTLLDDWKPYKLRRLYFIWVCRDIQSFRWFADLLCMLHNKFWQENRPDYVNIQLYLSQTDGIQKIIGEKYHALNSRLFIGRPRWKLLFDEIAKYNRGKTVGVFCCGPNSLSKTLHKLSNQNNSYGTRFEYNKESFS
# Chain of NADPH oxidase 5 (Homo sapiens) (Q96PH1 whole entry, looked up): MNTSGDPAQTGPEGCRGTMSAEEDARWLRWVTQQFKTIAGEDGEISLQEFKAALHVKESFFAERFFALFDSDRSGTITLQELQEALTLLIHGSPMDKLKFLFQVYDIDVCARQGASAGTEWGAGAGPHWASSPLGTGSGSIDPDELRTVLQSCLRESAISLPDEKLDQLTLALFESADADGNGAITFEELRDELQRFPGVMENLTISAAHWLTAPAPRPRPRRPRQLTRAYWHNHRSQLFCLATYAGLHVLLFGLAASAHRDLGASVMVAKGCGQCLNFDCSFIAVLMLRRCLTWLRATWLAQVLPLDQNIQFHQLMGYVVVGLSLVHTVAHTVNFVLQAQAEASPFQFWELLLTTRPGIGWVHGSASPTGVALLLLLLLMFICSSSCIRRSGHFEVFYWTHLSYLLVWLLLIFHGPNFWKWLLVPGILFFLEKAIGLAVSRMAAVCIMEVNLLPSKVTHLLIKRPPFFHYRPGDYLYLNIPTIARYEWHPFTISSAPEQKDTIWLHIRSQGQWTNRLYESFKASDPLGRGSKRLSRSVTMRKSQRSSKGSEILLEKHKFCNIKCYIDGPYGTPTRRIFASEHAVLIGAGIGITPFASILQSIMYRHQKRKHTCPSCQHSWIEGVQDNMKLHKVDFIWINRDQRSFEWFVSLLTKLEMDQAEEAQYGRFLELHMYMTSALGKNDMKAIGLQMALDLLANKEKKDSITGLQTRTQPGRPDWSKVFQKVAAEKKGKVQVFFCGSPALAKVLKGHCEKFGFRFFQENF
# Chain of NADPH oxidase 2 (Homo sapiens) (P04839 whole entry, looked up): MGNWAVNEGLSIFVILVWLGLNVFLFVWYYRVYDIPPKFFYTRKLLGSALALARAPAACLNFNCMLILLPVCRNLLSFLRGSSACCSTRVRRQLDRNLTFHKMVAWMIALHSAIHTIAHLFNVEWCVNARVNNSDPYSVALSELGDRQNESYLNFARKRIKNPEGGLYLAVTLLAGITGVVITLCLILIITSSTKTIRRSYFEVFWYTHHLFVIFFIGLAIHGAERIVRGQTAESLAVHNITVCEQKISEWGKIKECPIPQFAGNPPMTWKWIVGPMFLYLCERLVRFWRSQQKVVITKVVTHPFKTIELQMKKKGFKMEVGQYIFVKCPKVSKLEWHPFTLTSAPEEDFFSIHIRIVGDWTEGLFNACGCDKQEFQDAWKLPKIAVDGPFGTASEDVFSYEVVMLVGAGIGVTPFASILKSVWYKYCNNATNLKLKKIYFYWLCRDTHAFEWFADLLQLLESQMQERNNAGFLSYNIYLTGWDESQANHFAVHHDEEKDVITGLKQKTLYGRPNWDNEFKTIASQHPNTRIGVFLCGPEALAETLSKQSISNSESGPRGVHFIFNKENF
SMILES,z-score [1],composite z-score [2],z-score [3],z-score [4],z-score [5],z-score [6],z-score [7],z-score [8],z-score [9],z-score [10],z-score [11],z-score [12],z-score [13],z-score [14],z-score [15],z-score [16],z-score [17],z-score [18],z-score [19],z-score [20]
O=C1N(CCS(=O)(=O)c2ccccc2)c2ccccc2C[C@@]12COC(c1ccc(OCCCO)cc1)=N2,-2.43 (inactive),0.0804,23.6 (active),8.71 (active),2.58 (inactive),0.764 (inactive),-0.616,0.759 (inactive),1.04 (inactive),-0.312,-0.683,0.294,-1.48,-2.06,-0.517,-2.09,0.7 (inactive),-1.06,-0.554,-0.455 (inactive)
O=C(CS)NCCCCCCNC(=O)[C@@H]1C[C@@H]2C(=O)N3CCC[C@H]3C(=O)N2[C@@H]1c1ccc(O)cc1,0.113 (inactive),-0.55,4.95 (inactive),0.471 (inactive),2.2 (inactive),0.252 (inactive),-0.574,0.489 (inactive),-1.38 (inactive),-0.141,-1.09,0.519,-0.507,0.16,0.412,-1.57,-0.124 (inactive),0.653,0.0659,-0.331 (inactive)
COc1ccc(C#Cc2ccc3c(c2)[C@]2(C(=O)N3)[C@H](c3ccc(O)cc3)N3[C@H](c4ccccc4)[C@H](c4ccccc4)OC(=O)[C@H]3[C@@H]2C(=O)N2CCCCCCC2)cc1,0.777 (inactive),2.53,-0.212 (inactive),-0.763 (inactive),-0.272 (inactive),-1.29 (inactive),2.87,0.723 (inactive),-0.00989 (inactive),0.855,0.334,1.01,0.629,-0.0384,-0.208,0.269,3.48 (inactive),-0.538,0.366,-0.531 (inactive)
C=C(COC)C(=O)CC[C@H](OC(C)=O)c1cccc(OCCO)c1,0.527 (inactive),-0.393,4.14 (inactive),-1.22 (inactive),1.88 (inactive),-1.48 (inactive),2.19,-1.66 (inactive),-0.724 (inactive),-1.46,-0.0614,1.55,-0.116,-2.94,-1.07,-0.331,0.715 (inactive),1.18,0.471,-1.07 (inactive)
COc1cc2c(cc1O)C(C)N(Cc1cccc(OC(F)(F)F)c1)CC2 (stereo not given),0.126 (inactive),-0.0015,2.96 (inactive),0.328 (inactive),2.09 (inactive),0.573 (inactive),-0.0952,-3.51 (inactive),-2.46 (inactive),-3.03,-0.762,0.815,-1.51,-2.34,-2,0.0471,-0.793 (inactive),0.0842,-1.24,0.849 (inactive)
CN1CCC(CCCO)=CC1c1ccc(CN2CCCC2)cc1 (stereo not given),0.112 (inactive),0.663,-0.274 (inactive),-0.201 (inactive),-0.0797 (inactive),-0.111 (inactive),-0.494,-3.22 (inactive),-0.765 (inactive),-0.482,-0.701,0.143,-0.86,-0.52,0.559,0.217,-0.0668 (inactive),-0.714,0.00742,0.819 (inactive)
COC(=O)[C@@]1(Cc2ccc(OC)cc2)[C@H]2c3cc(C(=O)N4CCCC4)n(Cc4ccccn4)c3C[C@H]2CN1C(=O)c1ccccc1,-0.824 (inactive),0.595,3.64 (inactive),0.537 (inactive),1.1 (inactive),0.814 (inactive),-0.569,0.29 (inactive),-1 (inactive),-3.2,-0.87,0.588,-0.379,-1.9,-0.676,1.85,-0.85 (inactive),0.556,0.208,-0.823 (inactive)
CCOC(=O)C[C@H]1[C@H](OC(=O)c2ccc(-c3ccccc3)cc2)[C@@H](NC(=O)c2ccc3ccccc3c2)c2cc(OCCCO)ccc2N1C(=O)Cc1ccc(OC)cc1,0.107 (inactive),-0.304,2.49 (inactive),0.927 (inactive),1.21 (inactive),0.263 (inactive),0.452,-1.1 (inactive),-0.0144 (inactive),-1.47,0.0289,0.965,0.0837,-0.379,0.0182,2.96,-0.000915 (inactive),0.462,0.189,0.24 (inactive)
